From PubChem BioAssay (NCI)
Compounds without any hit were thinned out: in the full panel of roughly 83,000, 20% have a hit.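 Note: values are percent growth. 100 is the growth of untreated cells, values between 100 and 0 indicate rising inhibition; between -100 and 0 indicates cell death.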 Active and inactive are the calls of the source. How the source made its calls: active means growth percent below 10; inactive means the rest.

Assays:
Assay in all cases: NCI-60 one-dose screen, 48 h (100 = growth as untreated, 0 = no growth, -100 = all killed)
Conditions in all cases: 10 µM unless noted
[1] = test system: T-47D breast
[2] = test system: BT-549 breast
[3] = test system: MDA-MB-435 melanoma
[4] = test system: SW-620 colon
[5] = test system: MCF7 breast
[6] = test system: HCT-116 colon
[7] = test system: HCC-2998 colon
[8] = test system: KM12 colon

Measured: growth

COc1ccc(N2C(=O)c3cc(OC)c(OC)cc3NC2SCc2ccccc2)cc1 (stereo unspecified)
inactive: [1] 98.5% | [2] 106% | [3] 107% | [4] 114% | [5] 96.3% | [6] 100% | [7] 121% | [8] 108%

C/C(=C(/C)C1CC1CCN(C(=O)c1ccc([N+](=O)[O-])cc1)S(=O)(=O)c1ccc(C)cc1)C1CCCCC1 (stereo unspecified)
inactive: [1] 77.3% | [2] 136% | [3] 99.4% | [4] 96.7% | [5] 86.9% | [6] 89.9% | [7] 112% | [8] 89.6%

COc1ccc(-c2nc(SCC(C)C)nc(N/N=C\c3cccc([N+](=O)[O-])c3)c2C#N)cc1
inactive: [1] 64% | [2] 64.1% | [3] 67.3% | [4] 56.9% | [5] 61.6% | [6] 30.1% | [7] 80.3%

N#C/C(=C\c1ccc2ccccc2c1)C(=O)Nc1sc2c(c1C#N)CCC2
inactive: [1] 87.5% | [2] 94.6% | [3] 107% | [4] 111% | [5] 94.8% | [6] 106% | [7] 113% | [8] 101%

O=C(CCCCCCN1CC(=O)N2[C@@H](c3cc(F)cc(F)c3)c3[nH]c4ccccc4c3C[C@H]2C1=O)NO
inactive: [1] 30.6% | [2] 98.6% | [3] 47.9% | [4] 46.9% | [5] 52% | [6] 27.3% | [7] 82.4% | [8] 69.7%

O=C(CCCCCCN1CC(=O)N2[C@@H](c3cccc(Br)c3)c3[nH]c4ccccc4c3C[C@H]2C1=O)NO
active: [6] 8.35%
inactive: [1] 17.2% | [2] 57.9% | [3] 14% | [4] 15% | [5] 21.4% | [7] 41.6% | [8] 28.4%

CCCCCCNC(=O)Oc1ccc(/C(=C(/C)c2ccc(OC)cc2)c2ccc(OCCN3CCCC3)cc2)cc1
inactive: [1] 59.7% | [2] 84.3% | [3] 74.4% | [4] 62.6% | [5] 18.2% | [6] 31.4% | [7] 87.9% | [8] 82%

Cc1ccc(/C=C/CC(=O)Nc2ccc(C(=O)Nc3ccc(F)cc3N)cc2)cn1
inactive: [1] 28.6% | [2] 73% | [3] 47.2% | [4] 46.3% | [5] 39.6% | [6] 39% | [7] 64.6% | [8] 75.2%

C#C[C@]1(O)CC[C@H]2[C@@H]3CC=C4c5sc(Nc6cccc(C)n6)nc5CC[C@]4(C)[C@H]3CC[C@@]21C
active: [3] -41.5% | [4] -22.6% | [5] -41.5%
inactive: [1] 37.7% | [2] 23.1% | [6] 14.4% | [7] 47.5%

CCN1C(=O)N(CC)C2C1NN=C1SC(c3ccccc3)=CC(=O)N12 (stereo unspecified)
active: [2] -4.35% | [3] -33.3%
inactive: [1] 42.1% | [4] 18.3% | [5] 17.7% | [6] 14.9% | [7] 21.1% | [8] 27.2%

C#C[C@]1(O)CC[C@H]2[C@@H]3CC=C4c5sc(Nc6cccc(Cl)n6)nc5CC[C@]4(C)[C@H]3CC[C@@]21C
inactive: [1] 25.8% | [2] 24.1% | [6] 10.1% | [7] 24.2%
active: [3] -65.8% | [4] -61% | [5] -70.4% | [8] -10.8%

COc1ccc(C2CC(c3ccc(Nc4nc(NCCO)nc(Nc5ccc(Cl)cc5)n4)cc3)=Nc3c(N)nc(N)nc3N2)cc1 (stereo unspecified)
inactive: [1] 72.1% | [2] 77.5% | [3] 74.9% | [4] 41.2% | [7] 93.5% | [8] 55.4%
active: [5] -71.8% | [6] -80.3%

O=C(COc1ccc(C2SCC(=O)N2c2ccccc2)cc1)c1ccccc1 (stereo unspecified)
inactive: [1] 81.5% | [2] 92% | [3] 103% | [4] 104% | [5] 88.3% | [6] 94.8% | [7] 102% | [8] 99.4%

O=C1c2c(c3c4cc(Br)ccc4[nH]c3c3ccc4ccccc4c23)C(=O)N1CCN1CCCCC1
active: [3] -41.8% | [5] -35.6% | [6] -61.8% | [7] 2.69%
inactive: [1] 43.3% | [2] 91% | [4] 10.5%

CC1=CC(=O)CC(C)(C)[C@@]1(O)/C=C/C(C)=C\C(=O)O
active: [1] -22.7% | [2] -22.4% | [3] -70.7% | [4] 0.826% | [5] -14.6% | [6] -34% | [7] -52.1% | [8] 3.82%

COc1ccc(/C=N/Nc2nc(Nc3ccccc3)nc(Nc3ccc(S(N)(=O)=O)cc3)n2)cc1
inactive: [1] 63.1% | [2] 85.7% | [3] 76.6% | [4] 72.4% | [5] 41% | [6] 50.2% | [7] 87% | [8] 74.4%

CC(=O)c1sc(Nc2cccc(Nc3nc(C)c(C)s3)c2)nc1C
inactive: [1] 13.3% | [2] 46.2% | [3] 59.1% | [4] 62.5% | [5] 61.7% | [6] 44.2% | [7] 80.1% | [8] 60.2%

CC1CCN(S(=O)(=O)c2ncsc2-c2ccccc2)CC1
inactive: [1] 90.7% | [2] 73.5% | [3] 95.5% | [4] 100% | [5] 72.3% | [6] 87.5% | [7] 97.4% | [8] 94.8%

CCNC(=O)Oc1ccc(/C(=C(/C)c2ccc(Cl)cc2)c2ccc(OCCN3CCCC3)cc2)cc1
inactive: [1] 56.8% | [2] 90.4% | [3] 89.8% | [4] 83.1% | [5] 25.3% | [6] 53.1% | [7] 77.4% | [8] 95.5%

CS(=O)(=O)c1nccc(-c2c(-c3ccc(F)c(OCCc4ccccc4)c3)nc3sccn23)n1
active: [1] -4.49% | [5] 4.77% | [7] -46.4%
inactive: [2] 104% | [3] 104% | [4] 103% | [6] 92.5% | [8] 77.5%

Clc1ccc(-c2csc(N/N=C/c3nc4ccccc4n3C3CC3)n2)cc1
inactive: [1] 111% | [2] 103% | [3] 98.9% | [4] 107% | [5] 94.2% | [6] 96.3% | [7] 105%

COc1ccc(OC)c([C@H]2c3[nH]c4ccccc4c3C[C@H]3C(=O)N(CCCCCCC(=O)NO)CC(=O)N23)c1
inactive: [1] 65% | [2] 107% | [3] 85% | [4] 72.5% | [5] 72.2% | [6] 66.8% | [7] 99.9% | [8] 91.7%

COc1ccc(-c2cc(-c3cccc4ccccc34)n3c(n2)nc2ccccc23)cc1OC
inactive: [1] 19.2% | [2] 34.6% | [3] 47.3% | [4] 29.8% | [5] 15.4% | [6] 31.5% | [7] 72% | [8] 68.1%

COc1ccc(-c2ccc3c4c(cccc24)C(=O)N(N2C(=O)c4cccc5cccc(c45)C2=O)C3=O)cc1
inactive: [1] 98% | [2] 106% | [3] 98.8% | [4] 96.2% | [5] 15.6% | [6] 96.8% | [7] 114%

Cc1cn(-c2cc(NC(=O)c3cncc(C#Cc4cnc5ccc(OCCCS(C)(=O)=O)nn45)c3)cc(C(F)(F)F)c2)cn1
inactive: [1] 30.5% | [3] 34.7% | [7] 17.4%
active: [2] -1.88% | [4] 8.59% | [5] 0.458% | [6] 3.57% | [8] -17.8%

CCN(CC)CCN1C(=O)c2c(c3c4cc(Br)ccc4[nH]c3c3ccc4ccccc4c23)C1=O
active: [1] -34.5% | [3] -94.7% | [4] -61.6% | [5] -80% | [6] -80.1% | [7] -89.5%
inactive: [2] 61.8%

O=C1[C@H]2Cc3c([nH]c4ccccc34)[C@@H](c3c(Cl)cccc3Cl)N2C(=O)CN1C1CCN(Cc2ccccc2)CC1
inactive: [1] 102% | [2] 106% | [4] 44.5% | [5] 47.5% | [7] 102% | [8] 84.5%
active: [3] 0.213% | [6] -1.46%

CC1(C)CC[C@]2(C(=O)N3CCCNCC3)CC[C@]3(C)C(=CC[C@@H]4[C@@]5(C)CCC(=O)C(C)(C)[C@@H]5CC[C@]43C)[C@H]2C1
inactive: [1] 100% | [2] 112% | [3] 112% | [4] 101% | [5] 93.6% | [6] 103% | [7] 102% | [8] 105%

NCCN1CCN(c2nc(-c3ccccc3)nc3nc(-c4ccccc4)oc23)CC1
inactive: [2] 92.5%
active: [1] -16.2% | [3] -77.6% | [4] -55% | [5] -88.3% | [6] -82.2% | [7] -14.4% | [8] -55.4%

Cc1cc(O)c2c(c1)C(=O)C(c1c(C)cc3c(c1O)C(=O)C=CC3=O)=CC2=O
inactive: [1] 21.9% | [2] 113% | [3] 96.5% | [5] 49.9% | [6] 72.8% | [7] 112% | [8] 109%
active: [4] 8.08%

Cc1ccc(-c2csc(N/N=C/c3nc4ccccc4n3C3CC3)n2)cc1
inactive: [2] 73.1% | [3] 92.4% | [5] 50.2% | [6] 89.3% | [7] 90%
active: [1] -50.9% | [4] -72%
